Target: FXR LBD (GAL4 fusion) (UniProt Q96RI1)
Assay: luciferase reporter transactivation, fold of solvent control; higher = stronger receptor activation
Conditions: HEK293T, exposure time: 24 h
Experimental: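 HEK293T cells were transiently transfected with a GAL4-DBD fused to the ligand-binding domain of a human nuclear receptor (PPARα, PPARγ, PPARδ, FXR, LXRα, PXR, RARα or CAR), the GAL4-(UAS)5-TK firefly luciferase reporter and a Renilla luciferase normalisation plasmid. Cells were exposed to compound for 24 h in 0.5% DMSO. Firefly/Renilla luciferase was expressed as fold of the solvent control (=1). Values are the mean of 2-3 biological replicates; receptor agonists were used as positive controls.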

Sequence of FXR LBD (GAL4 fusion) (Q96RI1 whole entry, looked up, the tested form may be a part): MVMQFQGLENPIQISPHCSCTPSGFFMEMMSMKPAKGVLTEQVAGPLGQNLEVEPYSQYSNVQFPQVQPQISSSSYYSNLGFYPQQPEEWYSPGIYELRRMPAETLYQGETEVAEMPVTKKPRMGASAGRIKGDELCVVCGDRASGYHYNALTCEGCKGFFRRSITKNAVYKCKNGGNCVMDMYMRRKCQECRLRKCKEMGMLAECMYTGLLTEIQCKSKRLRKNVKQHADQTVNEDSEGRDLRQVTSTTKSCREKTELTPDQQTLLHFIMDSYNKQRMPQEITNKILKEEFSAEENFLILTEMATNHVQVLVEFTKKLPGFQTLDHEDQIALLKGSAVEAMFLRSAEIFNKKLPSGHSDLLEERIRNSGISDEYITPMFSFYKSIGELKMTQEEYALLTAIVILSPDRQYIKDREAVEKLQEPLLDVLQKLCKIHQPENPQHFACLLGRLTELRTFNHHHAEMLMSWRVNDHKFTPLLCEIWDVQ

Structure (SMILES)	luciferase reporter transactivation (concentration: 1 µM)	luciferase reporter transactivation (concentration: 5 µM)	luciferase reporter transactivation (concentration: 10 µM)	luciferase reporter transactivation (concentration: 25 µM)	luciferase reporter transactivation (concentration: 50 µM)	luciferase reporter transactivation (concentration: 100 µM)	luciferase reporter transactivation (concentration: 250 µM)	luciferase reporter transactivation (concentration: 500 µM)
O=S(=O)(O)CCC(F)(F)C(F)(F)C(F)(F)C(F)(F)C(F)(F)C(F)(F)F [6:2 fluorotelomer sulfonic acid]	1.09	0.835	1.32	1.37	1.75	2.38		
OCCC(F)(F)C(F)(F)C(F)(F)C(F)(F)C(F)(F)C(F)(F)F [6:2 fluorotelomer alcohol]	0.815	0.885	0.96	0.834	0.847	0.833	0.628	0.416
O=S(=O)(O)CCC(F)(F)C(F)(F)C(F)(F)C(F)(F)C(F)(F)C(F)(F)C(F)(F)C(F)(F)F [8:2 fluorotelomer sulfonic acid]	0.842	1.12	1.16	1.21	1.53	4.17	3.41	2.14
O=C(O)C(F)(F)C(F)(F)C(F)(F)C(F)(F)F [perfluoropentanoic acid]	0.969	1.05	1.05	1.12	1.18	1.11	1.18	2.08
CC(C)c1onc(-c2c(Cl)cccc2Cl)c1COc1ccc(/C=C/c2cccc(C(=O)O)c2)c(Cl)c1			50.2					
